Reference: PubChem BioAssay (Tox21)
Inconclusive results are not listed. Entries that show only a call come without a potency. Activity calls are given as the source filed them. The call rests on the fitted dose curve; in most records, active means well fitted cell-killing curve with a large enough effect in the repeat runs; inconclusive means weak or mixed curves, or effect the other way; inactive means flat fitted curve, though single readings scatter.

Tests used:
[1] = cAMP Responsive Elements (CRE) small molecule antagonists, cell-based qHTS assay: qHTS cell viability counter screen (AID 2060913); details: CRE-bla HEK293T viability, CellTiter-Glo luminescence, 5 h; series mostly up to 92.4 µM; further: nearly all actives have a fitted effect of over 40% in size
Summary of the method: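 CRE-bla HEK293T cells were seeded in assay medium with 10% dialyzed FBS, incubated 18 hrs at 37 C, then exposed to compounds plus 0.25 uM final NKH477 for 3 hrs. Viability was read by CellTiter-Glo luminescence after 30 min, in the same wells.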

[2] = cAMP Responsive Elements (CRE) small molecule agonists, cell-based qHTS assay: qHTS cell viability counter screen (AID 2060914); details: CRE-bla HEK293T viability, CellTiter-Glo luminescence, 5 h; series mostly up to 92.4 µM;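 further: viability read after 3 h of compound exposure; nearly all actives have a fitted effect of over 50% in size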
Summary of the method: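 Cytotoxicity counter screen multiplexed with the CRE-bla reporter assay in HEK 293T cells: 3 h compound exposure at 37 °C, followed by CellTiter-Glo luminescence measured in the same wells.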

Compound | Potency [1] | Potency [2]
C[C@H]1CCCC(=O)CCC/C=C/c2cc(O)cc(O)c2C(=O)O1 | inactive | inactive
COc1ccccc1N1CCNCC1 | inactive | inactive
C=C(C)C(=O)OCC1CO1 (stereo unspecified) | inactive | inactive
